Drawing on the supplement of paper PMC13094657, this text covers cell viability and kynurenine production for 19 compounds.

Assay [1] deals with MDA-MB-231. Nature of the assay: cell viability relative to vehicle unstimulated control (fraction); higher = more viable cells. To be noted: pre-treatment time: 18 h then 24 h IFNg/TNF.
For assay [2], the system named is MDA-MB-231. Nature of the assay: kynurenine production, fold change vs DMSO IFNg/TNF control; higher = more kynurenine produced (less inhibition). The settings on record: pre-treatment time: 18 h then 24 h IFNg/TNF. The procedure, abridged: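 Fold change over cytokine-stimulated vehicle wells on the same plate is the measure used for kynurenine production, averaged across duplicate plates in the first screening round. MDA-MB-231 cells, seeded 24 h beforehand at 7 × 10^4/well in 96-well plates, were pre-treated 18 h with each natural product in 0.1% DMSO and stimulated 24 h at 37°C with IFNγ (1 U/ml) and TNF (6.25 ng/ml). Supernatants were read at 492 nm following trichloroacetic acid and p-dimethylaminobenzaldehyde treatment, against 0–100 μM standards.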

Structures can show the parent of a compound that is named as a salt. ± gives the standard deviation of the averaged measurements.
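For cell viability relative to vehicle unstimulated control in this document: viability of the cells left after supernatant collection, read with Deep Blue dye added for 4 h, as absorbance at 570 nm minus 600 nm.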

With `CN1[C@@H]2C[C@@H](OC(=O)[C@H](CO)c3ccccc3)C[C@H]1[C@@H]1O[C@@H]12` [Scopolamine hydrobromide] (compound dose: 10 uM), in assay [1], the cell viability stood at 0.983 ± 0.025. In assay [2], the kynurenine production was 0.811 ± 0.067.

`CO[C@H]1CCN2[C@@H]3C=CC4=CC(=O)O[C@]4(C3)[C@@H]2C1` [Securitinine] (compound dose: 10 uM): the cell viability in assay [1] is 0.983 ± 0.035. Besides, the kynurenine production in assay [2] stood at 0.734 ± 0.084.

Take `COc1cc(C(=O)O[C@H]2[C@@H]3C=CO[C@@H](O[C@@H]4O[C@H](CO)[C@@H](O)[C@H](O)[C@H]4O)[C@@H]3[C@@]3(CO)O[C@@H]23)ccc1O` [Picroside II] (compound dose: 10 uM): in assay [1], the cell viability was determined as 0.923 ± 0.039. Besides, the kynurenine production in assay [2] stood at 0.919 ± 0.16.

Consider `COc1cc2c(cc1OC)-c1c3c(cc4c1[C@H](C2)N(C)CC4)OCO3` [Dicentrine] (compound dose: 10 uM), for which the cell viability in assay [1] came to 0.83 ± 0.043. Further, in assay [2], the kynurenine production was 0.432 ± 0.0093.

Consider `C[C@@H]1CC[C@H]2[C@@H](C)C(=O)O[C@@H]3O[C@@]4(C)CC[C@@H]1[C@]32OO4` [Artemisinin] (compound dose: 10 uM), for which the cell viability in assay [1] amounted to 1.06 ± 0.079. In addition, the kynurenine production in assay [2] stood at 0.581 ± 0.11.

As to `C/C=C(/C)C(=O)O[C@H]1C(C)=C[C@]23C(=O)[C@@H](C=C(C)[C@@H](O)[C@]12O)[C@H]1[C@@H](C[C@H]3C)C1(C)C` [20-Deoxyingenol 3-angelate] (compound dose: 10 uM), the cell viability in assay [1] stood at 1.04 ± 0.05. Also, in assay [2], the kynurenine production was 0.8582 ± 0.0053.

On to `CN1[C@@H]2CC(O)C[C@H]1[C@@H]1O[C@@H]12` (stereo partly drawn) [Scopine] (compound dose: 10 uM), for which the cell viability in assay [1] was 1. Also, the kynurenine production in assay [2] came out at 0.798 ± 0.03.

In the case of `COc1ccc(CC2c3cc(OC)c(OC)cc3CCN2C)cc1OC` (stereo not drawn) [Laudanosine] (compound dose: 10 uM), the cell viability in assay [1] is 1.02 ± 0.043. Moreover, the kynurenine production in assay [2] is 0.52 ± 0.037.

Consider `CC(C)(O)/C=C/C(=O)[C@](C)(O)[C@H]1[C@H](O)C[C@@]2(C)[C@@H]3CC=C4[C@@H](C[C@H](O)C(=O)C4(C)C)[C@]3(C)C(=O)C[C@]12C` [Cucurbitacin D] (compound dose: 10 uM), for which, in assay [1], the cell viability stood at 0.55 ± 0.022. For the same compound, the kynurenine production in assay [2] amounted to 0.326 ± 0.083.

For `CC(=O)OC(C)(C)/C=C/C(=O)[C@](C)(O)[C@H]1[C@H](O)C[C@@]2(C)[C@@H]3CC=C4[C@@H](C=C(O)C(=O)C4(C)C)[C@]3(C)C(=O)C[C@]12C` [Cucurbitacin E] (compound dose: 10 uM), the cell viability in assay [1] worked out at 0.52 ± 0.0012. In assay [2], the kynurenine production turned out to be 0.19 ± 0.034.

As for `CN1[C@@H]2CC[C@H]1C[C@@H](OC(=O)C(CO)c1ccccc1)C2` (stereo partly drawn) [Atropine sulfate] (compound dose: 10 uM), the cell viability in assay [1] was 0.996 ± 0.016. In assay [2], the kynurenine production turned out to be 0.795 ± 0.044.

Turning to `CN[C@H]1CCc2cc(OC)c(OC)c(OC)c2-c2ccc(OC)c(=O)cc21` [Demecolcine (colcemid)] (compound dose: 10 uM), the cell viability in assay [1] was 0.847 ± 0.13. Further, in assay [2], the kynurenine production came to 0.486 ± 0.099.

For `O=C(O)c1ccc(=O)[nH]c1` [6-hydroxypyridine-3-carboxylic acid] (compound dose: 10 uM), the cell viability in assay [1] was determined as 0.99 ± 0.039. Besides, in assay [2], the kynurenine production is 0.821 ± 0.09.

As to `CC1=C[C@@H]2C(=O)[C@]3(C=C(C)[C@H](O)[C@@]3(O)[C@@H]1O)[C@H](C)C[C@@H]1[C@H]2C1(C)C` [20-Deoxyingenol] (compound dose: 10 uM), the cell viability in assay [1] stood at 0.975 ± 0.11. For the same compound, the kynurenine production in assay [2] came to 0.703 ± 0.12.

As to `CN1[C@@H]2CC[C@H]1C[C@H](O)C2` [Pseudotropine] (compound dose: 10 uM), the cell viability in assay [1] came to 1.052 ± 0.0024. Further, in assay [2], the kynurenine production was found to be 1.14 ± 0.4.

In the case of `CC(=O)OC[C@]12[C@H](OC(C)=O)[C@H](OC(C)=O)[C@@H]3[C@@H](OC(C)=O)[C@@]14O[C@@]3(C)COC(=O)c1cccnc1CCC(C)C(=O)O[C@@H]([C@H](OC(=O)c1ccco1)[C@@H]2OC(C)=O)[C@]4(C)O` (stereo partly drawn) [Wilforgine] (compound dose: 10 uM), the cell viability in assay [1] is 1.02 ± 0.14. For the same compound, the kynurenine production in assay [2] was 1.04 ± 0.077.

On to `C=C1[C@@H]2CCC3[C@@](CC[C@@H]4[C@H](C(=O)O)C[C@@H](O[C@@H]5O[C@H](CO)[C@@H](OS(=O)(=O)O)[C@H](OS(=O)(=O)O)[C@H]5OC(=O)CC(C)C)C[C@@]34C)(C2)[C@@H]1O` (stereo partly drawn) [Atractyloside (potassium salt)] (compound dose: 10 uM), for which the cell viability in assay [1] worked out at 0.797 ± 0.18. The kynurenine production in assay [2] worked out at 0.945 ± 0.02.

Regarding `O=C(/C=C/c1ccccc1)OC[C@H]1O[C@@H](O[C@@H]2OC=C[C@H]3[C@H](O)[C@@H]4O[C@]4(CO)[C@@H]23)[C@H](O)[C@@H](O)[C@@H]1O` [Picroside I] (compound dose: 10 uM), in assay [1], the cell viability came to 0.9642 ± 0.0044. Moreover, in assay [2], the kynurenine production stood at 0.923 ± 0.05.

Turning to `CC(C)[C@]12O[C@H]1[C@@H]1O[C@]13[C@]1(O[C@H]1C[C@H]1C4=C(CC[C@@]13C)C(=O)OC4)[C@@H]2O` [Triptolide] (compound dose: 10 uM), the cell viability in assay [1] came to 0.64 ± 0.034. Also, the kynurenine production in assay [2] turned out to be 0.152 ± 0.021.
